According to PubChem BioAssay (NCI):
This is part of a sample that, as a whole, favours compounds with a hit. Of some 83,000 tested, about 20% had one in any assay.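 Step 1: grow cells in 96-well plates. Step 2: add test compound at a single concentration. Step 3: incubate 48 h. Step 4: record percent growth.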 Activity calls are given as the source filed them. The calls were made as follows: active = growth percent below 10; inactive = the rest.

Experiments:
Assay in all cases: NCI-60 one-dose screen, 48 h (100 = growth as untreated, 0 = no growth, -100 = all killed)
[1] = tested on: NCI-H23 lung; settings: 10 µM
[2] = tested on: HOP-92 NSCLC; settings: 10 µM
[3] = tested on: K-562 leukemia; settings: 10 µM
[4] = tested on: MDA-MB-231 breast; settings: 10 µM
[5] = tested on: RXF 393 renal; settings: 10 µM
[6] = tested on: LOX IMVI melanoma; settings: 10 µM
[7] = tested on: EKVX NSCLC; settings: 10 µM
[8] = tested on: UO-31 renal; settings: 10 µM
[9] = tested on: CCRF-CEM leukemia; settings: 10 µM
[10] = tested on: MOLT-4 leukemia; settings: 10 µM
[11] = tested on: SR leukemia; settings: 10 µM
[12] = tested on: HS 578T breast; settings: 10 µM
[13] = tested on: SW-620 colon; settings: 10 µM
[14] = tested on: SK-MEL-28 melanoma; settings: 10 µM
[15] = tested on: IGROV1 ovarian; settings: 10 µM
[16] = tested on: MDA-MB-468 breast; settings: 10 µM unless noted
[17] = tested on: NCI-H226 lung; settings: 10 µM
[18] = tested on: COLO 205 colon; settings: 10 µM
[19] = tested on: SNB-19 CNS; settings: 10 µM
[20] = tested on: U251 CNS; settings: 10 µM

Measured: growth

CC[C@]12C=CCN3CC[C@@]4(c5ccc(OC)cc5N(C)[C@H]4[C@@](O)(C(=O)OC)[C@@H]1OC(=O)CCC[P+](c1ccc(F)cc1)(c1ccc(F)cc1)c1ccc(F)cc1)[C@@H]32
active: [2] -6.2% | [5] -10.4%
inactive: [1] 35.5% | [3] 21.6% | [4] 22% | [6] 31% | [7] 58.1% | [8] 81.5% | [9] 20% | [10] 37.1% | [11] 42.6% | [12] 19.1% | [13] 45.3%

CCOP(=O)(OCC)C(NC(C)=O)C(=O)SCCN (stereo not drawn)
inactive: [1] 101% | [2] 108% | [3] 100% | [4] 99.2% | [6] 92.1% | [14] 108% | [7] 100% | [8] 81% | [9] 100% | [10] 105% | [11] 98.4% | [15] 110% | [12] 100% | [13] 112% | [16] 124%

O=C(/C=C/c1ccccc1Cl)c1nc2ccccc2n1Cc1ccc(F)cc1
active: [1] -78.2% | [17] -75.1% | [2] -65.4% | [18] -83.5% | [3] -25.9% | [5] -97.8% | [19] -79.2% | [20] -87.5% | [14] -86.2% | [8] -99.6% | [9] -25.4% | [10] -16.2% | [11] -27.9% | [16] -94.1%

O=C(/C=C/c1ccc(Cl)cc1Cl)c1nc2ccccc2n1Cc1ccc(F)cc1
active: [9] -10.2% | [10] 4.16% | [11] -1.72%
inactive: [1] 47.8% | [17] 38.7% | [2] 36.6% | [3] 14.5% | [5] 32.4% | [19] 57.7% | [20] 13.4% | [14] 74% | [7] 35.6% | [8] 36.5% | [16] 12.3%

CC(C)C[C@H](NC(=O)CNC(=O)C[C@H]1O[C@@H]2OC3(C)CC[C@H]4[C@H](C)CC[C@@H]([C@H]1C)[C@@]24OO3)B(O)O
active: [1] -2.35% | [17] -22.4% | [2] -20.1% | [3] 4% | [4] -68% | [5] -81.6% | [6] -86.4% | [9] -9.96% | [10] 1.81% | [15] 2.58% | [12] 7.9% | [13] 1.51% | [16] -60.8%
inactive: [18] 17.8% | [19] 27.4% | [8] 15.5% | [11] 28.7%

CC[C@]12C=CCN3CC[C@@]4(c5ccc(OC)cc5N(C)[C@H]4[C@@](O)(C(=O)OC)[C@@H]1OC(=O)CCC[P+](C1CCCCC1)(C1CCCCC1)C1CCCCC1)[C@@H]32
inactive: [7] 15.4% | [8] 76.8% | [11] 29.1%
active: [1] -4.73% | [2] -43.8% | [3] 3.31% | [4] -90.8% | [5] -70.3% | [20] -82.5% | [6] -96% | [14] -85.9% | [9] -40.9% | [10] 2.35% | [12] -33% | [13] 3.91% | [16] -79.6%

CC[C@@]12CC(C(=O)OC)=C3Nc4cc5c(cc4[C@@]34CCN(C[C@H]3O[C@H]31)[C@@H]24)[C@@H]1[C@H](O5)[C@@H](O)[C@@]2(CC)CC(C(=O)OC)=C3Nc4cc(OC)ccc4[C@@]34CCN1[C@@H]24
active: [17] -4.56% | [3] 2.66% | [5] -37.8% | [6] -64.9% | [10] -4.22% | [11] -16.2% | [12] -6.21% | [16] -56.3%
inactive: [2] 21.2% | [4] 18% | [19] 21.3% | [14] 27.1% | [7] 31.3% | [8] 10.1% | [9] 15% | [13] 16.3%

COc1cc(OC)c(/C=C/C(=O)c2nc3ccccc3n2Cc2ccc(F)cc2)c(OC)c1
inactive: [1] 89% | [17] 72.8% | [2] 50.2% | [3] 81.9% | [5] 33.7% | [19] 51.5% | [20] 101% | [14] 92.8% | [7] 73.5% | [8] 82.7% | [9] 64.5% | [10] 44.7% | [11] 74.3% | [16] 80.1%

CCC[Se]C(=O)c1ccc(C(=O)[Se]CCC)s1
inactive: [9] 13.6% | [11] 18.5%
active: [1] -49.2% | [2] -57.8% | [3] 7.32% | [5] -41.3% | [19] -86.5% | [7] -79.7% | [8] -55.5% | [10] 7.32% | [15] -67.3% | [16] -80.6%

O=C(/C=C/c1ccco1)c1nc2ccccc2n1Cc1ccc(Br)cc1
inactive: [17] 48.2% | [18] 69.7% | [20] 18.2% | [8] 34.4%
active: [2] 3.99% | [3] 7% | [5] -1.81% | [9] -6.79% | [10] 3.6% | [11] 4.72% | [16] -14.5%

CC(=C\C(=O)Oc1ccc2c3c1OC1C(O)CCC4(O)C(C2)N(CC2CCC2)CCC314)/C=C1\CCCc2ccccc21 (stereo not drawn)
active: [6] 5.47% | [16] -15.4%
inactive: [1] 64.3% | [17] 56.3% | [2] 34.2% | [18] 39.4% | [3] 19.7% | [4] 75.3% | [5] 37.7% | [19] 70.5% | [14] 17.1% | [8] 33.8% | [10] 31.1% | [15] 67.1% | [12] 59.8% | [13] 28.4%

COc1ccc(/C=C/C(=O)c2nc3ccccc3n2Cc2ccc(Br)cc2)cc1
inactive: [1] 61.9% | [17] 69.7% | [2] 64.2% | [3] 21.1% | [5] 83.6% | [19] 74.4% | [7] 52.5% | [8] 52.4% | [9] 18.7% | [10] 20.7% | [11] 25.6% | [16] 16.9%

CC12OOC(C)(OO1)C2CCC(=O)NCCNc1ccnc2cc(Cl)ccc12 (stereo not drawn)
active: [6] 3.57%
inactive: [1] 92.6% | [2] 111% | [3] 39.4% | [4] 96.6% | [5] 102% | [19] 98.2% | [20] 110% | [8] 76.1% | [9] 80.6% | [10] 98.6% | [11] 21.4% | [15] 89.2% | [12] 99.8% | [13] 80.6% | [16] 82.7%

CC(=O)Oc1ccccc1C(=O)NC([Se])=NC1CCCCC1
active: [1] -0.217% | [17] -21% | [5] -68.3% | [14] -14.7% | [7] -59% | [8] -87.7% | [16] -4.29%
inactive: [2] 32% | [18] 28.9% | [3] 61.8% | [9] 28.5% | [10] 29.4% | [11] 41.4%

O=C(/C=C/c1cccc(Br)c1)c1nc2ccccc2n1Cc1ccc(Br)cc1
active: [1] -50.7% | [2] -48.8% | [3] -2.19% | [5] -81.2% | [14] -53.4% | [8] -57.3% | [9] -15.6% | [10] -6.66% | [11] -12.4%

COc1cc(OC)c(S(=O)(=O)N(CCCl)CCCl)cc1C(=O)/C=C/c1ccc(C)cc1
inactive: [17] 81.5% | [2] 70.5% | [3] 70.9% | [4] 35% | [19] 29.8% | [7] 89.5% | [8] 55.6% | [9] 70.7% | [10] 82.4% | [11] 53.6% | [12] 56.8% | [13] 82.8% | [16] 68.6%
active: [5] -17.9% | [6] -24%

COc1cc2cc(C(=O)N3C[C@@H](CCl)c4c3cc(OC(=O)N3CCN(C)[C@@H]5CSSC[C@H]53)c3ccccc43)[nH]c2c(OC)c1OC
active: [17] -42.7% | [2] -40.2% | [18] -59.2% | [3] -6.55% | [4] -51.3% | [5] -93.8% | [6] -90.2% | [7] -86.3% | [8] -52% | [9] -23.1% | [10] -27.3% | [11] -13.9% | [15] -61% | [12] -36% | [13] -9.04% | [16] -86.3%

CC[C@]12C=CCN3CC[C@@]4(c5ccc(OC)cc5N(C)[C@H]4[C@@](O)(C(=O)OC)[C@@H]1OC(=O)CCCC[P+](c1ccc(C)cc1)(c1ccc(C)cc1)c1ccc(C)cc1)[C@@H]32
active: [17] -78.6% | [2] -77.9% | [18] -64.1% | [3] 0.797% | [4] -97.2% | [5] -87.6% | [19] -96.5% | [6] -94.5% | [8] -96% | [9] -72.4% | [10] -25% | [15] -91.8% | [12] -69.9% | [13] -88.1% | [16] -92.5%
inactive: [11] 25.8%

CC12OOC(C)(OO1)C2CCC(=O)NCCCNc1ccnc2cc(Cl)ccc12 (stereo not drawn)
active: [2] 4.9% | [3] 4.06% | [5] 4.73% | [6] -92.8% | [8] -99.4% | [9] 3.13% | [11] -36.1% | [16] -52.7%
inactive: [1] 68.8% | [17] 94% | [4] 82.7% | [19] 94.1% | [20] 101% | [14] 72% | [7] 85.6% | [10] 34.6% | [12] 103% | [13] 18.9%

COC(=O)CCn1c(-c2ccc(-n3cc(-c4ccc(O[C@H]5O[C@@H]6OC7(C)CC[C@H]8[C@H](C)CC[C@@H]([C@H]5C)[C@@]68OO7)cc4)nn3)cc2)nc2ccccc21
inactive: [17] 32.8% | [3] 21% | [4] 35% | [5] 37.3% | [19] 24.5% | [14] 28.6% | [9] 28.1% | [10] 11% | [12] 30.3% | [13] 23.9% | [16] 11.1%
active: [2] 1.85% | [6] -54.5% | [8] 6.53% | [11] -11.8%
